This is an account of results in PubChem BioAssay AID1578 (Sanford-Burnham Center for Chemical Genomics, 2009).

Among all 290,000 compounds or so, about 3,000 (1%) were called active. No stated cut-off is given here; in the data, active means inhibition mostly above about 36% (no sharp cut-off); inactive means mostly below about 34%. Shown is part of a subset that was picked to be rich in actives.

The experiment is described as follows: inhibition of NOD1-driven NF-kB reporter – cell-based, luminescence, uHTS, primary screen (AID 1578).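 Further: HEK-293T reporter cells stimulated with the NOD1 agonist gamma-tri-DAP.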 The following applies: NOD1-driven NF-kB luciferase reporter cells, at 4 µM, active compounds read high. (In general: In a reporter assay the amount or activity of a reporter protein is the signal.)
The inhibition is the relative decrease from the control value, in per cent. Take `CCOC(=O)c1sc(-c2ccc(F)cc2)cc1N`: the inhibition was -18.5% (inactive).
Turning to `CCCCN(CC)S(=O)(=O)c1c(C)[nH]c(=O)[nH]c1=O`, the inhibition is -34.4% (inactive).
In the case of `O=C(CCc1[nH]c2ccccc2c1Sc1ccccc1)NCCO`, the inhibition is 91.3% (active).
Consider `O=C(CCN1C(=O)/C(=C/c2ccccc2)SC1=S)NNC(=O)c1ccncc1`, for which the inhibition is -47.5% (inactive).
In the case of `COc1ccc(CN(C)C(=O)c2cnc(OC)cc2C(F)(F)F)c(OC)c1`, the inhibition is 1% (inactive).
As for `CCn1c(Cc2ccccc2)nnc1SCC(=O)Nc1cc(C)on1`, the inhibition is 5% (inactive).
In the case of `CCOC(=O)C1(CCc2ccccc2)CCN(Cc2ccc(C(=O)OC)cc2)CC1`, the inhibition was 13.7% (inactive).
In the case of `COc1cccc2c1C(CO)N1C(C#N)C3CC(C(=O)O)C(C1C2)N3C` (configuration not stated), the inhibition was 102% (active).
The figure for `COc1ccc(-c2cc(C(F)(F)F)nc(-n3cncn3)n2)cc1` is 18.2% (inactive); for `Cc1ccc(C)c(C(=O)CN2Cc3ccccc3C2=O)c1` it is -5.3% (inactive).
As for `CCN(CC)CCNCc1cc(Br)ccc1OCC(=O)NCc1ccccc1`, the inhibition is 7.4% (inactive).
The figure for `CNC(=O)COC(=O)c1ccc(OCC(=O)Nc2ccccc2OC)c(OC)c1` is -18.6% (inactive); for `CC(C)C[C@H](NC(=O)N1CCn2c1nc1ccccc12)C(=O)N[C@@H](C(=O)O)c1ccccc1` it is -6% (inactive).
Consider `O=c1cc(CNC2CCCCC2)c2ccccc2[nH]1`, for which the inhibition was 11.2% (inactive).
As to `Cc1cc(C)c2nc(C(F)(F)F)c(C#N)c(N)c2c1`, the inhibition was 76.9% (active).
As for `c1ccc(-c2noc(-c3ccc4ccccc4c3)n2)nc1`, the figure is 77.3% (inactive).
The figure for `COc1ccc(C(=O)C2CCN(CC(=O)Nc3ccc(OC)cc3OC)CC2)cc1` is -10.7% (inactive); for `O=C(OCCN1CCCCC1)c1cccc(F)c1` it is -21.9% (inactive).
Consider `Cc1nc(N2CCN(c3ccccn3)CC2)c2c(C)c(C(=O)Nc3ccc(Cl)cc3)sc2n1`, for which the inhibition is -14% (inactive).
As for `CN1CCN(C(=S)c2ccc(Cl)cc2)CC1`, the figure is 1.9% (inactive); as for `CC1(C)CN(c2cccc(Br)c2)C1=O`, -15.6% (inactive).
In the case of `COCCNC(=O)[C@@]1(C)C=C[C@@H](Cc2ccccc2)N1C(=O)c1ccccc1`, the inhibition is -45.4% (inactive).
On to `Cc1ccccc1C(=O)N1CCC(C(N)=O)CC1`, for which the inhibition is 24.1% (inactive).
In the case of `Cc1cccc(OCCOC(=O)C2CCN(S(=O)(=O)c3ccc(C)c(C)c3)CC2)c1`, the inhibition was -9.6% (inactive).
With `CC(=O)c1cc2c(cc1NC(=O)CCCC(=O)O)OCO2`, the inhibition was -9.2% (inactive).
As to `N#CC1=C(N)Oc2ccc3ccc(O)cc3c2C1c1cccnc1` (configuration not stated), the inhibition was -18.7% (inactive).
On to `Cn1cnc2cc(NC(=O)COc3ccccc3)ccc21`, for which the inhibition is -63.1% (inactive).
